Test results published in PubChem BioAssay AID1347414 (National Center for Advancing Translational Sciences (NCATS), 2020).
Several values for one entry are separate records, joined by “and”; a condition that tells them apart may be missing. Equal values may be shown once. Inconclusive results are not listed. Activity calls are given as the source filed them. Calls come from the whole dose curve; as a rule, active = well fitted inhibition curve with a large enough effect; inconclusive = small, poorly fitted or top-dose-only effect; inactive = no such curve, though single readings can be large or run the other way.

Assay: qHTS to identify inhibitors of the type 1 interferon - major histocompatibility complex class I in skeletal muscle: Secondary screen by immunofluorescence; note: nearly all actives have a fitted effect of over 70% in size
Details: C25cl48 myoblasts, IFN-b induced HLA-ABC immunofluorescence, 24 h; series mostly up to 49.8 µM
In short: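 Immortalized human myoblasts C25cl48 were stimulated with 4.0 ng/ml IFN-beta and exposed to an 11-point 1:3 compound titration, top 50 uM, for 24 h at 37 C. They were then fixed and immunostained for HLA-ABC, and quantified by laser scanning cytometry.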
Potency is the fitted concentration of half-maximal effect.

SMILES	Potency
COC(=O)[C@@]12OC[C@]34[C@H]([C@@H](O)[C@@H]1O)[C@@]1(C)CC(=O)C(O)=C(C)[C@@H]1C[C@H]3OC(=O)[C@H](OC(=O)/C=C(\C)C(C)C)[C@@H]24	36.4 nM (active)
CC(C)[C@]12O[C@H]1[C@@H]1O[C@]13[C@]1(O[C@H]1C[C@H]1C4=C(CC[C@@]13C)C(=O)OC4)[C@@H]2O	91.4 nM (active)
Cc1[nH]nc2ccc(-c3cncc(OC[C@@H](N)Cc4c[nH]c5ccccc45)c3)cc12	230 nM (active)
CC1(C)CC[C@]2(NC(=O)C(C)(F)F)CC[C@]3(C)[C@H](C(=O)C=C4[C@@]5(C)C=C(C#N)C(=O)C(C)(C)[C@@H]5CC[C@]43C)[C@@H]2C1	3240 nM (active)
COC(=O)[C@]12CCC(C)(C)C[C@H]1[C@H]1C(=O)C=C3[C@@]4(C)C=C(C#N)C(=O)C(C)(C)[C@@H]4CC[C@@]3(C)[C@]1(C)CC2	3640 nM (active)
O=c1[nH]c2ccc(Cl)cc2c(N[C@@H]2CN3CCC2CC3)c1-c1nc2ccccc2[nH]1	1620 nM (active)
CC1=C(O)C(=O)C=C2C1=CC=C1[C@@]2(C)CC[C@@]2(C)[C@@H]3C[C@](C)(C(=O)O)CC[C@]3(C)CC[C@]12C	1150 nM (active)
O=C1/C(=C\c2ccccc2)C[C@@]2(O)[C@H]3Cc4ccc(O)c5c4[C@@]2(CCN3CC2CC2)[C@H]1O5	2290 nM (active)
C[C@@H]1O[C@@H](O[C@H]2C[C@@H](O)[C@]3(CO)[C@H]4[C@H](O)C[C@]5(C)[C@@H](C6=CC(=O)OC6)CC[C@]5(O)[C@@H]4CC[C@]3(O)C2)[C@H](O)[C@H](O)[C@H]1O	64.7 nM (active)
Cc1[nH]ncc1-c1cc2nc([C@@H]3CC4CCN3CC4)[nH]c(=O)c2s1	3640 nM (active)
COc1cccc2c1C(=O)c1c(O)c3c(c(O)c1C2=O)C[C@@](O)(C(=O)CO)CC3OC1CC(N2CCOC(OC)C2)C(O)C(C)O1 (stereo not given in full)	57.6 nM (active)
O=[N+]([O-])/C=C/c1ccc2c(c1)OCO2	18200 nM (active)
C[C@@H]1O[C@@H](O[C@@H]2C=C3CC[C@@H]4[C@H](CC[C@]5(C)[C@@H](c6ccc(=O)oc6)CC[C@]45O)[C@@]3(C)CC2)[C@H](O)[C@H](O)[C@H]1O	36.4 nM (active)
CC(=O)OC[C@H]1O[C@@H]([S-])[C@H](OC(C)=O)[C@@H](OC(C)=O)[C@@H]1OC(C)=O.CC[PH+](CC)CC.[Au]	576 nM (active)
CC(C)[C@]12O[C@H]1[C@@H]1O[C@@]13[C@@]1(C)CCC4=C(COC4=O)[C@@H]1C[C@@H]1O[C@@]13C2=O	162 nM (active)
C/C(=C\c1csc(C)n1)[C@@H]1C[C@@H]2O[C@]2(C)CCC[C@H](C)[C@H](O)[C@@H](C)C(=O)C(C)(C)[C@@H](O)CC(=O)O1	inactive
CC(C)(C)c1cc(C=C(C#N)C#N)cc(C(C)(C)C)c1O	inactive
CC[C@@]1(O)C(=O)OCc2c1cc1n(c2=O)Cc2cc3ccccc3nc2-1	1.62 µM (active) and 2.05 µM (active)
C/C1=C/C[C@@H](/C(C)=C/c2csc(C)n2)OC(=O)C[C@H](O)C(C)(C)C(=O)[C@H](C)[C@@H](O)[C@@H](C)CCC1	inactive
Cc1sc2c(c1C)C(c1ccc(Cl)cc1)=N[C@@H](CC(N)=O)c1nnc(C)n1-2	162 nM (active)
